From PubChem BioAssay (NCI) come the findings set out here.

This is part of a sample that, as a whole, favours compounds with a hit. Of some 83,000 tested, about 20% had one in any assay.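 48-hour exposure, single concentration, 96-well plates; percent growth endpoint where 0 means no net growth. Active: below 10.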 A number with no mark means an inactive call. Calls of active or inactive are those of the source.

Among the test systems are SK-MEL-2 melanoma; EKVX NSCLC; SN12C renal; UO-31 renal; TK-10 renal; ACHN renal; CAKI-1 renal; A498 renal; CCRF-CEM leukemia; MOLT-4 leukemia; SR leukemia; RPMI-8226 leukemia; OVCAR-8 ovarian; OVCAR-5 ovarian; OVCAR-4 ovarian; SK-OV-3 ovarian; IGROV1 ovarian; OVCAR-3 ovarian; HS 578T breast; NCI/ADR-RES ovarian.
Holding throughout (assay): NCI-60 one-dose screen, 48 h (100 = growth as untreated, 0 = no growth, -100 = all killed)
Conditions in all cases: 10 µM unless noted

For the compound `Clc1ccc(-n2ncc3c(NCCCN4CCOCC4)ncnc32)cc1`, the growth in the experiment on SK-MEL-2 melanoma is 108%; with EKVX NSCLC, 92.9%; in the experiment on SN12C renal, 99.1%; in the experiment with UO-31 renal it was 79.6%; in the experiment on TK-10 renal, 107%; in the experiment with ACHN renal, 96.4%. The growth was 107% with CAKI-1 renal; 104% with A498 renal; 94.4% in the experiment on CCRF-CEM leukemia; 97.7% in the experiment on MOLT-4 leukemia; 88.9% with SR leukemia; 93.7% in the experiment on RPMI-8226 leukemia. The growth in the experiment with OVCAR-8 ovarian was 100%; in the experiment with OVCAR-5 ovarian it was 92.2%; in the experiment with OVCAR-4 ovarian, 102%; in the experiment with SK-OV-3 ovarian, 93.1%; in the experiment on IGROV1 ovarian, 103%; in the experiment on OVCAR-3 ovarian it was 105%. The growth with HS 578T breast was 91.5%; with NCI/ADR-RES ovarian it was 86.8%.

On to `CC1(C)N=c2cc3c(cc2N1c1ccc(Cl)cc1)=Nc1ccccc1N3c1ccc(Cl)cc1`, for which the growth in the experiment on SK-MEL-2 melanoma is -1.35% (active); in the experiment with EKVX NSCLC it was 52.9%; in the experiment with SN12C renal it was 75.7%; in the experiment with UO-31 renal it was -37.1% (active); in the experiment with TK-10 renal, 65.2%; in the experiment with ACHN renal, 40.2%. Further, the growth was 44.2% in the experiment on CAKI-1 renal; 26.7% with A498 renal; -25.3% (active) in the experiment on CCRF-CEM leukemia; -32.2% (active) with MOLT-4 leukemia; -41.9% (active) in the experiment with SR leukemia; -27.5% (active) in the experiment with RPMI-8226 leukemia. Further, the growth was 21% in the experiment on OVCAR-8 ovarian; 25.5% in the experiment on OVCAR-5 ovarian; 39.1% in the experiment on OVCAR-4 ovarian; 59.4% with SK-OV-3 ovarian; 35.9% in the experiment on OVCAR-3 ovarian; 20.4% in the experiment with NCI/ADR-RES ovarian.

`O=C(Cc1ccccc1)C(F)(F)F`: the growth is 107% in the experiment on SK-MEL-2 melanoma; 99.1% in the experiment on EKVX NSCLC; 103% in the experiment with SN12C renal; 93.7% in the experiment on UO-31 renal; 103% in the experiment on TK-10 renal; 106% in the experiment on ACHN renal. In addition, the growth in the experiment on CAKI-1 renal was 89.8%; in the experiment with A498 renal, 102%; in the experiment on CCRF-CEM leukemia, 98.4%; in the experiment on MOLT-4 leukemia, 82.7%; in the experiment on SR leukemia, 94.7%; in the experiment on RPMI-8226 leukemia it was 106%. Further, the growth with OVCAR-8 ovarian is 103%; in the experiment on OVCAR-5 ovarian, 99.5%; in the experiment with OVCAR-4 ovarian it was 106%; in the experiment on SK-OV-3 ovarian it was 101%; with IGROV1 ovarian it was 101%; with OVCAR-3 ovarian it was 101%. Further, the growth is 111% in the experiment with HS 578T breast and 104% in the experiment on NCI/ADR-RES ovarian.

In the case of `O=C(CCl)N(c1ccccc1)c1ccccc1`, the growth is 97.7% in the experiment on SK-MEL-2 melanoma; 111% in the experiment with EKVX NSCLC; 99.6% with SN12C renal; 86.7% in the experiment with UO-31 renal; 105% in the experiment with TK-10 renal; 109% in the experiment with ACHN renal. Also, the growth with CAKI-1 renal is 105%; in the experiment on A498 renal it was 105%; in the experiment on CCRF-CEM leukemia, 92.7%; with MOLT-4 leukemia it was 102%; in the experiment on SR leukemia, 101%; in the experiment with RPMI-8226 leukemia, 109%. The growth was 96.3% in the experiment on OVCAR-8 ovarian; 117% in the experiment on OVCAR-5 ovarian; 111% in the experiment with OVCAR-4 ovarian; 114% in the experiment with SK-OV-3 ovarian; 115% with IGROV1 ovarian; 109% in the experiment with OVCAR-3 ovarian. Moreover, the growth with HS 578T breast was 102%; in the experiment on NCI/ADR-RES ovarian, 108%.

With `CCCCOS(=O)(=O)c1ccccc1`, the growth in the experiment with SK-MEL-2 melanoma was 99.9%; with EKVX NSCLC it was 108%; in the experiment with SN12C renal, 100%; in the experiment with UO-31 renal it was 99.8%; in the experiment with TK-10 renal, 106%; in the experiment on ACHN renal, 103%. The growth with CAKI-1 renal is 93.2%; in the experiment on A498 renal, 128%; with CCRF-CEM leukemia it was 110%; with MOLT-4 leukemia it was 166%; in the experiment on SR leukemia, 126%; in the experiment on RPMI-8226 leukemia, 126%. The growth in the experiment on OVCAR-8 ovarian is 120%; with OVCAR-5 ovarian it was 95.8%; in the experiment with OVCAR-4 ovarian, 104%; in the experiment with SK-OV-3 ovarian, 113%; in the experiment on IGROV1 ovarian it was 131%; with OVCAR-3 ovarian it was 112%. Moreover, in the experiment with HS 578T breast, the growth is 107%.

As to `CCCCCC/C=C1\CCC(CN2CCCC2)C1=O` (configuration not stated), the growth in the experiment on SK-MEL-2 melanoma was 114%; in the experiment with EKVX NSCLC, 113%; with SN12C renal it was 103%; with UO-31 renal, 90.4%; in the experiment with TK-10 renal it was 124%; in the experiment with ACHN renal it was 114%. The growth is 102% in the experiment on CAKI-1 renal; 94.1% with A498 renal; 33.1% in the experiment on CCRF-CEM leukemia; 60.2% in the experiment with MOLT-4 leukemia; 43.5% with SR leukemia; -12.2% (active) in the experiment with RPMI-8226 leukemia. Moreover, the growth is 106% in the experiment on OVCAR-8 ovarian; 135% in the experiment with OVCAR-5 ovarian; 109% with OVCAR-4 ovarian; 110% with SK-OV-3 ovarian; 113% in the experiment with IGROV1 ovarian; 103% in the experiment on OVCAR-3 ovarian. The growth was 96.3% with HS 578T breast and 105% in the experiment on NCI/ADR-RES ovarian.

With `Cc1ccccc1NC(=O)Cc1csc2[n+]1C(=O)/C(=C/c1ccc([N+](=O)[O-])cc1)S2`, the growth in the experiment on SK-MEL-2 melanoma was 108%; in the experiment with EKVX NSCLC it was 92.8%; in the experiment on SN12C renal, 99.6%; in the experiment on UO-31 renal it was 71.8%; in the experiment with TK-10 renal, 117%; in the experiment on ACHN renal it was 90.4%. Moreover, the growth was 93.4% with CAKI-1 renal; 75% with A498 renal; 99.1% in the experiment with CCRF-CEM leukemia; 88.2% with MOLT-4 leukemia; 79.7% in the experiment with SR leukemia; 91.2% with RPMI-8226 leukemia. Further, the growth was 97.9% in the experiment with OVCAR-8 ovarian; 98.4% in the experiment on OVCAR-5 ovarian; 83.6% with OVCAR-4 ovarian; 90.1% with SK-OV-3 ovarian; 103% with IGROV1 ovarian; 97.8% in the experiment on OVCAR-3 ovarian. For the same compound, the growth with HS 578T breast is 98.6%; in the experiment on NCI/ADR-RES ovarian it was 100%.

On to `C/C(=N/NC(N)=S)c1ccc(C)cc1`, for which the growth in the experiment with SK-MEL-2 melanoma was 101%; in the experiment with EKVX NSCLC it was 53.9%; in the experiment on SN12C renal, 87.4%; in the experiment on UO-31 renal, 68.1%; with TK-10 renal, 102%; with ACHN renal, 96.6%. Moreover, the growth in the experiment with CAKI-1 renal is 99.8%; in the experiment with A498 renal, 94.7%; with CCRF-CEM leukemia, 43.3%; in the experiment with MOLT-4 leukemia, 63.9%; with SR leukemia, 94.6%; in the experiment on RPMI-8226 leukemia it was 71.4%. The growth in the experiment with OVCAR-8 ovarian is 76.7%; with OVCAR-5 ovarian it was 111%; with OVCAR-4 ovarian, 88%; with SK-OV-3 ovarian, 98.8%; in the experiment on IGROV1 ovarian, 105%; in the experiment on OVCAR-3 ovarian, 62.8%. Further, the growth in the experiment with HS 578T breast is 102%; with NCI/ADR-RES ovarian it was 76%.
